# Test results reported in PubChem BioAssay (Tox21).
# Results filed as inconclusive are left out. The source made the active and inactive calls. Calls follow the shape of the dose curve; as a rule, active = well fitted inhibition curve with a large enough effect in the signal ratio in the repeat runs (not every such curve was filed as active); inconclusive = weak or mixed curves, or effect the other way; inactive = no such curve, though single readings can be large or run the other way; the % refers to the signal ratio.
# Target: Estrogen receptor beta (Homo sapiens) (UniProt Q92731)
# Assay: qHTS assay to identify small molecule antagonists of the estrogen receptor beta (ER-beta) signaling pathway (AID 1259378)
# Conditions: ER-beta-UAS-bla HEK293T, beta-lactamase FRET ratio, 16 h; series mostly up to 92.4 µM
# Text: National Center for Advancing Translational Sciences [NCATS]
# NIH Chemical Genomics Center [NCGC]
# U.S. Environmental Protection Agency [EPA]
# National Institutes of Environmental Health Sciences [NIEHS]
# National Toxicology Program [NTP]
# U.S. Food and Drug Administration [FDA]
# Estrogen receptor (ER), a nuclear hormone receptor, plays an important role in development, metabolic homeostasis and reproduction. Two subtypes of ER, ER-alpha and ER-beta, have similar expression patterns with some uniqueness in both types. Endocrine disrupting chemicals (EDCs) and their interactions with steroid hormone receptors like ER causes disruption of normal endocrine function. To identify the compounds that inhibit ER signaling, an ER-beta-UAS-bla GripTite cell line (Life Technologies, Madison, WI, USA) containing a beta-lactamase reporter gene under the control of an UAS response element was used to screen Tox21 10K compound library.
# Tox21 Assay Protocol Summary:
# ER-beta-UAS-bla HEK293T cells were dispensed at 2,000 cells/4 uL of assay medium containing 2% charcoal stripped FBS per well into black wall/clear-bottom 1536-well plates using a Multidrop Combi (ThermoFisher Scientific, Waltham, MA) dispenser. After the assay plates were incubated at a 37C and 5% CO2 for 6 hr, 23 nL of compounds dissolved in DMSO, positive controls or DMSO only was transferred to the assay plate by a Pintool station (Kalypsys, San Diego, CA), followed by addition of 1 uL (1nM as final concentration) of 17-beta-estradiol (E2) in assay medium using a BioRAPTR FRD (Flying Reagent Dispenser, Aurora Discovery, San Diego, CA). The plates were incubated at 37C and 5% CO2 for 16 hr. Then 1 uL of LiveBLAzerTM B/G FRET substrate was added using a Flying Reagent Dispenser, the plates were incubated at room temperature for 2 hours, and fluorescence intensity was measured by an Envision plate reader (PerkinElmer, Shelton, CT).
# % is scaled to controls: 0 for no effect and ±100 for the full control effect.
# Sequence of Estrogen receptor beta (Homo sapiens) (Q92731 whole entry, looked up): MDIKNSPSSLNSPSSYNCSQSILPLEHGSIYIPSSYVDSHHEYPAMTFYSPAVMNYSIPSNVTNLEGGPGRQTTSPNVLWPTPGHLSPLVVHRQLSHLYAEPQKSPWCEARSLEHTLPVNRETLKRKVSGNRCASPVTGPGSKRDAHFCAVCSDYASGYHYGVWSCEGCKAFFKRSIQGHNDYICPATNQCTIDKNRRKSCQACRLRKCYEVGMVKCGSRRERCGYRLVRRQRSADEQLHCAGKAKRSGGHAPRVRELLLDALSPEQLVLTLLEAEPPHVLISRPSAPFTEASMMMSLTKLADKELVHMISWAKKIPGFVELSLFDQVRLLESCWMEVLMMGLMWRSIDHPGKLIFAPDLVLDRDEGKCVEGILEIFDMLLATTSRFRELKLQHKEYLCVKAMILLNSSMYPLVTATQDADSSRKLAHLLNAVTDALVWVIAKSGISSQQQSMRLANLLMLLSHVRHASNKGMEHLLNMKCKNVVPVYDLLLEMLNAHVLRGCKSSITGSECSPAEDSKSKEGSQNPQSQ
Structure (SMILES),outcome,"activity, negative = inhibition"
CCN(CCC#N)c1ccccc1,inactive,
CCOC(=O)CCc1ccccc1,inactive,
CCOC(=O)OCC/C(SC(=O)OCC)=C(\C)N(C=O)Cc1cnc(C)nc1N,inactive,
CCOC(=O)CC(CC(=O)OCC)(OC(C)=O)C(=O)OCC,inactive,
CCC(=O)OCCC(C)CCC=C(C)C (stereo not given),inactive,
CCC(CO)CO,inactive,
C=CC(C)(O)CC/C=C(\C)CC (stereo not given),inactive,
O=C(/C=C/c1ccccc1)NCCO,inactive,
CCC(C)N (stereo not given),inactive,
CC(=O)OCCCc1ccccc1,inactive,
O=CN1CCOCC1,inactive,
CO[Si](CCCS)(OC)OC,inactive,
CCCCCCCCC(=O)OCC,inactive,
Cc1nc2ccccc2c(=O)o1,inactive,
CCCCOC(=O)C(C)OC(=O)CCC (stereo not given),inactive,
CC(Cl)COP(=O)(OCC(C)Cl)OCC(C)Cl (stereo not given),inactive,
C=CCOCC(CO)(COCC=C)COCC=C,inactive,
Cc1ccccc1C,inactive,
CC1=CC[C@H](CC=O)C1(C)C,inactive,
Cc1cccc(Nc2ccncc2S(=O)(=O)NC(=O)NC(C)C)c1,inactive,

Structure (SMILES),outcome,"activity, negative = inhibition"
CNC(=O)NC,inactive,
CCCCCC1Nc2cc(C(F)(F)F)c(S(N)(=O)=O)cc2S(=O)(=O)N1 (stereo not given),inactive,
CC(C)CCCC(C)CC=O (stereo not given),inactive,
SCCSCCS,inactive,
O=C(O)c1ccc(OCCN2CCCCC2)cc1,inactive,
Cc1cccc(C(=O)O)c1[N+](=O)[O-],inactive,
CC(=O)N1CCN(c2ccc(O)cc2)CC1,inactive,
C=CCOCC(O)CCl (stereo not given),inactive,
NS(=O)(=O)c1ccccc1OC(F)(F)F,inactive,
CCCCCCCCCCCCCCCCI,,2.97% [at 19 µM] (inactive)
F[Si-2](F)(F)(F)(F)F,inactive,
C=CCOC(=O)c1ccc(C(=O)OCC=C)c(C(=O)OCC=C)c1,inactive,
CC(=O)c1ccc2c(c1)CCCC2,inactive,
CC(CC(=O)O)CC(C)(C)C (stereo not given),inactive,
CC(C)CCCCCCOC(=O)C1CCCCC1C(=O)OCCCCCCC(C)C (stereo not given),inactive,
CCN1CN(CC)CN(CC)C1,inactive,
CC(C)SCc1ccco1,inactive,
CCCCC[Si](OCC)(OCC)OCC,inactive,
CC(C)(c1ccc(Oc2ccc3c(c2)C(=O)OC3=O)cc1)c1ccc(Oc2ccc3c(c2)C(=O)OC3=O)cc1,inactive,
COc1cc([N+](=O)[O-])ccc1N,inactive,
